PubChem BioAssay
Active and inactive are the calls of the source.

What was measured:
[1] = anti-His antibody binders, primary screen, artefact control for SMM control protein annotation, biochemical, small-molecule microarray, 635 nm fluorescence (AID 1128); details: anti-His Alexa647 antibody binding, higher = more signal;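 also: score merges feature fluorescence with signal-to-noise for each printed compound spot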
[2] = system: Human papillomavirus type 1a E7 protein (residues 1-88); test: HPV1a E7 small-molecule binders, primary screen, biochemical, small-molecule microarray, residues 1-88, 635 nm (AID 1129); details: small-molecule microarray binding, fluorescence 635 nm; higher = more signal
[3] = target: Focal adhesion kinase 1 (Homo sapiens) (UniProt Q05397); test: small-molecule microarray binders of FAK, primary screen, biochemical, 635/667 nm fluorescence, BSA, DTT (AID 1130); details: PTK2 binding, 635 nm fluorescence, higher = more signal;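 also: composite of spot emission at 667 nm and signal to noise over triplicate slides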
Sequence of Focal adhesion kinase 1 (Homo sapiens) (Q05397 whole entry, looked up): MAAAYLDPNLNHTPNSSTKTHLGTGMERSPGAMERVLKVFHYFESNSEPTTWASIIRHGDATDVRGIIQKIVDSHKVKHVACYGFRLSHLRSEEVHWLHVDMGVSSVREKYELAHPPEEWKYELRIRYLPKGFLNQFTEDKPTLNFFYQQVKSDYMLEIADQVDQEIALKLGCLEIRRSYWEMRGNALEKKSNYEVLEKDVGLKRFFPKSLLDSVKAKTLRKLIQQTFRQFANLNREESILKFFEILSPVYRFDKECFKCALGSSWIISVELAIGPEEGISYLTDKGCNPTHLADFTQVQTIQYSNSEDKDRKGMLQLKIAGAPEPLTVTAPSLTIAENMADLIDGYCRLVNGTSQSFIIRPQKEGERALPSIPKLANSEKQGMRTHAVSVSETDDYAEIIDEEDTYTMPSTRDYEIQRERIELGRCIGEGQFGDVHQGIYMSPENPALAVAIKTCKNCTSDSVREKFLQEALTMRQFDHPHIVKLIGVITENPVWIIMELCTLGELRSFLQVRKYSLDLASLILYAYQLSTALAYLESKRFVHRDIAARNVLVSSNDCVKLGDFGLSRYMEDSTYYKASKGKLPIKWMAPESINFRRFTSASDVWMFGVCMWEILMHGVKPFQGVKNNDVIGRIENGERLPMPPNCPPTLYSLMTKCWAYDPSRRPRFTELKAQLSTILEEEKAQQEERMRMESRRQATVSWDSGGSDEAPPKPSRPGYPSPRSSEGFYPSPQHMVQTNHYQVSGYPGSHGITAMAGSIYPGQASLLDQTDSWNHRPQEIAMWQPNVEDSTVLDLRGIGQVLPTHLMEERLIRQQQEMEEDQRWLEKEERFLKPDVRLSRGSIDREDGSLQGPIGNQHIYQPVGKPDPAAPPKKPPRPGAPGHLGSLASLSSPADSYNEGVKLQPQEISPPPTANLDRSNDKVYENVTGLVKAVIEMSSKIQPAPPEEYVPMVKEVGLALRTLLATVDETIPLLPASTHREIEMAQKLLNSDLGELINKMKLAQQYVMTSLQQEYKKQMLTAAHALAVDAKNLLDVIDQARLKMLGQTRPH

[4] = system: Fibrinogen (Alexa647-labelled); test: fibrinogen binders on compound microarrays, profiling panel, artefact control for SMM control-protein annotation, biochemical, small-molecule microarray, 635/667 nm fluorescence (AID 1131); details: fibrinogen-A647 binding fluorescence, higher = more signal;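 also: z-score merges 667 nm fluorescence with per-spot signal-to-noise over triplicate slides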
[5] = target: Follistatin (Homo sapiens) (UniProt P19883); test: follistatin binders on small-molecule microarrays, primary screen, biochemical, small-molecule microarray, 635/667 nm fluorescence (AID 1132); details: FST binding, 635 nm fluorescence, higher = more signal
Sequence of Follistatin (Homo sapiens) (P19883 whole entry, looked up): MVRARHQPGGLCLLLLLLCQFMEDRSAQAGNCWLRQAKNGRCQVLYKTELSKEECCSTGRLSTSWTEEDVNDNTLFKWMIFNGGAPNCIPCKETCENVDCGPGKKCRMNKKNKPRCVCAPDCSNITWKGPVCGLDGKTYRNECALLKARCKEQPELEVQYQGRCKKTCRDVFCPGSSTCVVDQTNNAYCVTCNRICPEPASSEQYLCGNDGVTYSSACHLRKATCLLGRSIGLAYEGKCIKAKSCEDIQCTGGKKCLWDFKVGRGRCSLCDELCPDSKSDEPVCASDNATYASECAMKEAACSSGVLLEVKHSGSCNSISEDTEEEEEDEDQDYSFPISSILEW

[6] = target: Fibroblast growth factor 2 (Homo sapiens) (UniProt P09038); test: FGF2 binders on small-molecule microarrays, primary screen, biochemical, small-molecule microarray, 635/667 nm fluorescence (AID 1133); details: small-molecule microarray binding, FGF2, fluorescence 635/667; higher = more signal
Sequence of Fibroblast growth factor 2 (Homo sapiens) (P09038 whole entry, looked up): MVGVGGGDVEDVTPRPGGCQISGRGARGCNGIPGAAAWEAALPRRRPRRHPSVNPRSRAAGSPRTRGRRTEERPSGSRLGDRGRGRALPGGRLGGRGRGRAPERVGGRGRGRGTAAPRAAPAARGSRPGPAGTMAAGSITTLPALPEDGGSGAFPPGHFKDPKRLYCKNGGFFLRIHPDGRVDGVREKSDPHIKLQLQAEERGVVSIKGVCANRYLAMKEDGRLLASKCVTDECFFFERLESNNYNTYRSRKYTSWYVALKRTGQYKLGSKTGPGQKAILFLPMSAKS

[7] = mitochondrial membrane potential change in A549 cells, profiling panel, cell-based, JC-1 fluorescence, basal, 24 h, 100 nL (AID 1138); details: higher = more signal;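 also: A549 lung adenocarcinoma cells under basal conditions with no added stimulus; test concentration not given here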
Lefty1 = Lefty1 binders on small-molecule microarrays, primary screen, biochemical, small-molecule microarray, 635/667 nm fluorescence (AID 1139); details: small-molecule microarray binding, fluorescence 635/667; higher = more signal
[8] = system: wheat germ agglutinin (Triticum aestivum), Alexa647-labelled; test: wheat germ agglutinin binders on compound microarrays, profiling panel, artefact control for SMM control-protein annotation, biochemical, small-molecule microarray, 635/667 nm fluorescence (AID 1140); details: WGA-A647 binding, 635 nm fluorescence, higher = more signal;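 also: score merges 667 nm feature emission with signal to noise over triplicate slides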
[9] = target: Luciferin 4-monooxygenase (Photinus pyralis) (UniProt P08659); test: firefly luciferase enzyme inhibitors, primary screen, biochemical, luminescence, purified enzyme, 2006 set (AID 1141); details: SteadyGlo luminescence, 30 min, higher = more signal, called active from +8 up or from −8 down;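 also: cell-free assay with purified firefly luciferase at 100 ng per well in PBS; test concentration not given here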
Sequence of Luciferin 4-monooxygenase (Photinus pyralis) (P08659 whole entry, looked up): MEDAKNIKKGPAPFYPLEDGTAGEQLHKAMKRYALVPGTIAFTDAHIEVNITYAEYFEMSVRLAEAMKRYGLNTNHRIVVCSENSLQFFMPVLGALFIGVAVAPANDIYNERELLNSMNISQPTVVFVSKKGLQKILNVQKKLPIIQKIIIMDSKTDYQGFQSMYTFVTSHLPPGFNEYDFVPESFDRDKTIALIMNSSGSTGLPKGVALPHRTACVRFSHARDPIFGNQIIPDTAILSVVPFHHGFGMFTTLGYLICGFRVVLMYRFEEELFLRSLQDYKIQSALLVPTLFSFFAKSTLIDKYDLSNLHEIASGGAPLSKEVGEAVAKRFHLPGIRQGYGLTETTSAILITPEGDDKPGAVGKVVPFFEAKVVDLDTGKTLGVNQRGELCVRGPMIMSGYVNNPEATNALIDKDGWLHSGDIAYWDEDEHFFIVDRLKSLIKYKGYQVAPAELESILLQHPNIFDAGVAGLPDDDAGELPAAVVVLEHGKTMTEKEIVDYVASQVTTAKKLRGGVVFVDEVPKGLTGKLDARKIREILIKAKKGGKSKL

| SMILES | composite z-score [1] | composite z-score [2] | composite z-score [3] | composite z-score [4] | composite z-score [5] | composite z-score [6] | z-score [7] | composite z-score (Lefty1) | composite z-score [8] | z-score [9] |
| --- | --- | --- | --- | --- | --- | --- | --- | --- | --- | --- |
| COC(=O)C(CC#Cc1ccc2c(c1)[C@]1(C(=O)N2)[C@H](C(=O)N2CCc3cc(OC)c(OC)cc3C2)[C@H]2C(=O)O[C@H](c3ccccc3)[C@H](c3ccccc3)N2[C@@H]1c1ccccc1OCCO)C(=O)OC | 1.21 | 1.19 | 0.536 | 0.613 | 1.4 | 1.39 | -1.64 | 1.55 | 1.17 | -0.134 (inactive) |
| CN(C)CCCCNC(=O)[C@H]1C[C@H]2C(=O)NCC(=O)N2[C@H]1c1ccc(O)cc1 | 0.489 | -0.791 | -0.424 | -0.473 | 0.481 | 0.304 | -0.124 | 0.057 | 1.08 | 0.836 (inactive) |
| CC=CC(O)C1C=CC2C(=O)NC(=O)C2N1Nc1ccc(Cl)cc1Cl (stereo not given) | 1.78 | -0.352 | -0.288 | -0.419 | 1.04 | -0.0658 | 0.099 | 0.15 | 0.898 | -0.158 (inactive) |
| C=CCC(OC(C)=O)[C@@H]1[C@@H](N(Cc2cccc3ccccc23)C(=O)Cc2ccc(OC)cc2)c2cc(OCCCO)ccc2N1C(=O)Cc1ccc2ccccc2c1 (stereo not given in full) | -0.538 | -0.609 | -0.495 | -0.331 | 0.688 | 0.182 | 0.309 | 0.353 | 0.507 | 0.969 (inactive) |
| COC(=O)[C@@]1(Cc2ccccc2)N=C(c2ccc(OCCCO)cc2)O[C@H]1c1ccccc1CN=[N+]=[N-] | 1.91 | 0.997 | 0.291 | 0.447 | 1.33 | 1.02 | -1.07 | 0.434 | 0.0777 | -2.05 (inactive) |
| COCCOC(=O)N1C(=O)[C@@]2(c3cc(C#CCCO)ccc31)[C@H](c1ccccc1OCCO)N1[C@H](c3ccccc3)[C@H](c3ccccc3)OC(=O)[C@H]1[C@@H]2C(N)=O | 1.75 | 1.24 | 0.621 | 0.996 | 1.02 | 0.963 | -0.0726 | 0.78 | 0.246 | 0.85 (inactive) |
| C[C@@H]1NC(=O)C([C@@H](C)OCc2ccccc2)NC(=O)[C@@]23C(=O)N[C@@H](Cc4ccccc4)C2[C@H](C)[C@@]2(C)O[C@H]2C3/C=C/C/C=C\CNC1=O (stereo not given in full) | -0.839 | -1.36 | -0.526 | -0.397 | 0.0746 | 0.0742 | -0.0956 | 0.0892 | -0.117 | 0.0545 (inactive) |
| COc1ccc(C(=O)Nc2ccc3c(c2)[C@@]2(O[C@H](CCO)[C@@H]([Si](C)(C)c4ccc(OC)cc4)[C@@H]2C)C(=O)N3Cc2ccccc2)cc1 | 0.829 | 0.989 | 0.397 | 0.592 | 1.25 | 1.45 | -1.3 | 0.792 | 0.413 | -0.585 (inactive) |
| CN1C(=O)C2C(C3CC3)C=C3CN(Cc4cccc(Cl)c4)[C@@H]([C@@H](O)Cc4ccccc4)C3C2C1=O (stereo not given in full) | 0.162 | 1.18 | 1.09 | 0.862 | 0.662 | 0.845 | 1.35 | 1.45 | 0.344 | -0.785 (inactive) |
| COC(=O)C(CC#Cc1ccc2c(c1)[C@]1(C(=O)N2)[C@H](c2ccc(OCCO)cc2)N2[C@H](c3ccccc3)[C@H](c3ccccc3)OC(=O)[C@H]2[C@@H]1C(=O)N1CCCCCCC1)C(=O)OC | 2.65 | 1.17 | 2.67 | 0.68 | 1.45 | 0.724 | -1.39 | 1.24 | 1.46 | -0.596 (inactive) |
| CO[C@H]1O[C@H](CO)[C@@H](OC(=O)Nc2ccccc2-c2ccccc2)[C@H](OC(=O)Nc2ccccc2)[C@H]1OC(=O)Nc1ccccc1 | 1.38 | 1.29 | 0.508 | 0.991 | 1.3 | 1.86 | -1.06 | 0.719 | 0.679 | -0.849 (inactive) |
| C=CCN1Cc2ccccc2[C@H]2OC(c3ccc(OCCCO)cc3)=N[C@@]2(CCS(=O)(=O)c2ccccc2)C1=O | 2.05 | 1.22 | 0.621 | 0.0869 | 1.37 | 1.37 | 0.35 | 0.507 | 0.77 | -0.884 (inactive) |
| CCOC(=O)C[C@H]1[C@H](OC(=O)c2cc3ccccc3oc2=O)[C@@H](NC(=O)CC(C)C)c2cc(OCCCO)ccc2N1C(=O)Cc1ccc(OC)cc1 | 0.0111 | 0.43 | -0.0515 | 0.942 | 0.642 | 0.443 | 0.613 | 0.849 | 0.158 | 0.411 (inactive) |
| O=C1O[C@H](Cc2ccccc2)[C@@H]2[C@H]3C=CCCC=C3CN2[C@H]1Cc1ccc(O)cc1 | 1.38 | -1.36 | 0.203 | -2.73 | 0.16 | -0.579 | -0.653 | 0.262 | 0.778 | -0.992 (inactive) |
| COC(=O)C1=CC(CCCO)=CC(c2cccs2)N(Cc2cc3c(cc2Br)OCO3)C=C1C(=O)OC (stereo not given) | 2.57 | 1.25 | 0.87 | 0.999 | 1.08 | 1.43 | 1.33 | 0.273 | 1.13 | -1.39 (inactive) |
| C=CC[C@@]1(C(=O)N(C)C)N=C(c2ccc(OCCCO)cc2)O[C@@H]1c1ccccc1CN=[N+]=[N-] | 2.69 | 1.22 | 0.188 | 0.985 | 1.36 | 1.83 | 3.32 | 0.561 | 1.12 | -0.84 (inactive) |
| COc1ccc(C(=O)Nc2cccc(CN3C(=O)[C@]4(O[C@H](CC(=O)N5Cc6ccccc6C[C@H]5CO)[C@@H]([Si](C)(C)c5ccc(OC)cc5)[C@@H]4C)c4ccccc43)c2)cc1 | 1.17 | 0.481 | 0.343 | 0.368 | 1.39 | 1.7 | -0.806 | 1.59 | -0.0276 | 0.429 (inactive) |
| CCCc1cc2c(n1CCc1ccc(Cl)cc1)C(C)C1CN(C(=O)c3ccccc3)C(C)(C(=O)OC)C21 (stereo not given) | 1.6 | 1.22 | 1.96 | 1.02 | 0.114 | -1.41 | 1.25 | -0.766 | 1.34 | -0.548 (inactive) |
| COCCCNC(=O)[C@@]1(CCC(=O)OC(C)(C)C)COC(c2ccc(OCCCO)cc2)=N1 | 0.839 | 1.27 | 0.403 | 1.04 | 0.636 | 0.502 | -0.274 | -0.322 | 0.386 | 0.75 (inactive) |
| COCCOC(=O)N1C(=O)[C@@]2(c3cc(C#CCC(C(=O)OC)C(=O)OC)ccc31)[C@H](C(=O)Nc1nc3ccccc3s1)[C@H]1C(=O)O[C@H](c3ccccc3)[C@H](c3ccccc3)N1[C@@H]2c1ccc(O)cc1 | 0.777 | 1.21 | 0.235 | 0.461 | 1.3 | 1.46 | -2.26 | 1.29 | 0.762 | 0.258 (inactive) |
| C=CCNC(=O)[C@H]1[C@@H]2C(=O)O[C@@H](c3ccccc3)[C@@H](c3ccccc3)N2[C@@H](c2ccccc2OCCO)[C@]12C(=O)N(C(=O)OCCOC)c1ccc(C#Cc3ccc(OC)cc3)cc12 | 0.63 | 1.19 | 0.723 | 0.732 | 0.406 | 0.235 | -0.844 | 0.407 | 0.924 | -1.05 (inactive) |
| COCCn1c(C(=O)N(C)C)cc2c1C[C@H]1CN(C(=O)c3ccccc3)[C@@](Cc3ccc(OC)cc3)(C(=O)OC)[C@@H]21 | 1.59 | 1.04 | 0.585 | 0.837 | 0.571 | -0.226 | 1.66 | -0.201 | 0.94 | 0.75 (inactive) |
| COc1ccc(C(=O)Nc2ccc(CN3C(=O)[C@@]4(O[C@@H](CCn5cc(CCO)nn5)[C@H]([Si](C)(C)c5ccc(OC)cc5)[C@H]4C)c4ccccc43)cc2)cc1 | 1.17 | 1.17 | 0.749 | 0.874 | 1.35 | 1.21 | -0.326 | 1.1 | 0.522 | -0.162 (inactive) |
| COCCCNC(=O)[C@@]1(CCS(=O)(=O)c2ccccc2)COC(c2ccc(OCCCO)cc2)=N1 | 3.75 | 0.92 | 0.394 | 1.02 | 1.31 | 0.194 | 0.206 | -0.0951 | 1.59 | -0.0482 (inactive) |
| CN1C(=O)C2C(C1=O)C1C=C(c3ccc(CO)cc3)C2C(C2CC2)N1C (stereo not given) | 0.958 | -0.164 | -0.324 | -0.578 | -0.17 | -0.124 | -0.808 | -0.617 | -0.0515 | 0.279 (inactive) |
| CC(C)NC(=O)[C@@]1(c2ccc([N+](=O)[O-])cc2)CC(=O)N(CC23CC4CC(CC(C4)C2)C3)[C@@H]1c1ccc(CO)cc1 | 0.999 | 1.18 | 0.601 | 0.948 | 1.35 | 1.55 | -0.237 | 1.51 | 0.738 | 0.346 (inactive) |
| COCCOC(=O)N1C(=O)[C@@]2(c3ccccc31)[C@H](C(=O)N1CCN(c3ncccn3)CC1)[C@H]1C(=O)O[C@H](c3ccccc3)[C@H](c3ccccc3)N1[C@@H]2c1ccccc1OCCO | 0.724 | 1.18 | 0.382 | 0.867 | 1.15 | 0.606 | -0.531 | 1.02 | 0.272 | -0.0896 (inactive) |
| C=CCNC(=O)[C@@H]1[C@H]2C(=O)O[C@H](c3ccccc3)[C@H](c3ccccc3)N2[C@H](c2ccc(OCCO)cc2)[C@@]12C(=O)Nc1ccc(C#CC3(O)CCCCCC3)cc12 | 2.64 | 1.18 | 0.245 | 0.891 | 1.34 | 0.755 | -1.21 | 0.497 | 1.04 | -0.467 (inactive) |
